The values below come from PubChem BioAssay AID1578 (Sanford-Burnham Center for Chemical Genomics, 2009).

The whole screen tested about 290,000 compounds, of which about 3,000 (1%) were called active. The entries come from a sample that favours actives as a whole. A number with no mark means an inactive call. Cut-off read from the data, not from the text of the source: active = inhibition mostly above about 36% (no sharp cut-off); inactive = mostly below about 34%.

The test is described as follows: inhibition of NOD1-driven NF-kB reporter – cell-based, luminescence, uHTS, primary screen (AID 1578).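 Note: HEK-293T reporter cells stimulated with the NOD1 agonist gamma-tri-DAP.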 The settings on record: NOD1-driven NF-kB luciferase reporter cells, at 4 µM, stronger effect = higher value.
As a reminder, the inhibition is the drop in the measured response relative to a control, in per cent. In the case of `CCOC(=O)NC(C(Cl)(Cl)Cl)S(=O)(=O)c1ccccc1` (stereo unspecified), the inhibition was 5%. The value for `O=S(=O)(/N=C(/Nc1ccccn1)c1ccccc1)c1ccccc1` was 5.7%; that for `O=C(CNC(=O)Cn1ccc2ccccc2c1=O)NCCCN1CCN(c2cccc(Cl)c2)CC1` was 9.9%; that for `Cc1cccc(N2CCN(Cc3nc(-c4ccc(F)cc4F)oc3C)CC2)n1` was -6.3%. `O=C(NC1CC1)C1CCN(C2CCN(C(=O)/C=C/c3cccc(F)c3F)CC2)CC1`: the inhibition is -10.9%.

`CC(C)=NOc1cc(NC(=O)CCl)cc([N+](=O)[O-])c1`: the inhibition was 89.5% (active).

As to `Cc1cccc(C(=O)NC(=S)NCc2cccnc2)c1`, the inhibition was -31.1%.

For the compound `COc1ccc(Cl)cc1NC(=O)CCc1nnc2ccc(N3CCN(C)CC3)nn12`, the inhibition is 58% (active). Under `Cc1nnsc1NC(=O)OCc1ccc(C(C)(C)C)cc1` stands 58.9%; under `Cc1ccc(-c2nnn(Cc3nc(N)nc(N4CCOCC4)n3)n2)cc1`, 5.1%; under `COc1ccc(/C=C(\C#N)C(=O)NC(C)c2ccccc2)cc1O` (stereo unspecified), -1.1%. Take `COc1ccccc1-c1cn[nH]c1-c1ccc(OCc2ccccc2F)cc1O`: the inhibition is 0%. Take `COc1nc(Nc2ccccc2F)nc(OC)n1`: the inhibition was -28.1%.

Turning to `Cc1cc(C)cc(NCc2ccncc2)c1`, the inhibition was -8.1%.

Consider `COC(=O)c1cc(C(=O)c2ccccc2)n2c(=O)/c(=C\N(C)C)sc12`, for which the inhibition is -11.3%. As to `NC(=O)CC(NC(=O)Cc1ccc(Cl)cc1)c1ccc(NC2CCCCC2)c([N+](=O)[O-])c1` (stereo unspecified), the inhibition is -4.6%. Under `CC(=O)/C(=C/c1ccccc1)C(=O)Nc1ccccc1C` stands 35.2%; under `CCCc1nnc(NC(=O)CCC(=O)NC2CCCc3ccccc32)s1` (stereo unspecified), 89.6% (active); under `COc1ccccc1-c1cc(C(=O)N/N=C/c2sccc2C)c2ccccc2n1`, -11.4%. With `Cc1ccccc1CN1CCN(CC(=O)NCc2ccco2)C1=O`, the inhibition is -14.9%. Consider `Cc1ccc(NS(=O)(=O)c2cc(NC(=O)c3cc(=O)[nH]c(=O)[nH]3)ccc2Cl)c(C)c1`, for which the inhibition is 12.4%. The value for `Clc1ccc(/C=C/c2ncc[nH]2)c(Cl)c1` was -2%; that for `Cc1cc(C(=O)CCl)c(C)n1-c1cccc([N+](=O)[O-])c1` was 77.4% (active). The value for `CCCCn1c(Oc2ccc(C(=O)OC)cc2)nc2c1c(=O)n(C)c(=O)n2C` was 9.2%. Under `CN(C)CCCn1c(N)c(C#N)c2nc3ccccc3nc21` stands 5.6%. In the case of `CC(C)(C)c1ccc(CN2C3=NCCCN3c3ccccc32)cc1`, the inhibition is 112% (active).

Turning to `COC(=O)c1c(NC(=O)CN2C(=O)NC3(CCC(C(C)(C)C)CC3)C2=O)sc2c1CCCCC2` (stereo unspecified), the inhibition was -10.4%. In the case of `Cc1ccc(NC(=O)CCc2nc3ccccc3s2)c(O)c1`, the inhibition is 43% (active). With `COc1ccc(/C=C(\C#N)c2nc3ccccc3[nH]2)cc1O`, the inhibition is 12%.

In the case of `CN1CCN(c2nc3ccccc3nc2C(C#N)S(=O)(=O)c2ccccc2)CC1` (stereo unspecified), the inhibition is -5.2%. The value for `Cc1sc2ncn(CC(=O)NCC(=O)N(C)Cc3ccccc3)c(=O)c2c1C` was -12.2%. Under `O=C(c1ccc(-c2ccccc2)cc1)N1CCN(c2nc3ccccc3o2)CC1` stands 35.5% (active). As to `Cc1oc(-c2ccccc2)cc1C(=O)NC(Cc1c[nH]c2ccccc12)C(=O)O` (stereo unspecified), the inhibition is -35.2%. The value for `CC(=O)Nc1cccc(CP(=O)(c2ccccc2)c2ccccc2)c1` was -3.5%; that for `O=C(Nc1ccc(Cl)cc1)Nc1cccnc1` was -14.9%; that for `O=C(c1n[nH]c(=O)c2ccccc12)N1CCN(Cc2ccc3c(c2)OCO3)CC1` was 3.4%. Under `Cc1ccc(S(=O)(=O)N/N=C/c2ccccc2O)cc1` stands -2.2%; under `Cc1cc(=O)[nH]c(N/N=C/c2cn(CCC#N)nc2-c2ccccc2)n1`, -41.6%; under `Cc1nc2ccccn2c1C(=O)N=Nc1c(O)n(CCC(C)C)c2ccccc12`, 92% (active). The value for `Cc1cc(C(=O)NC2CCCN(Cc3ccccc3F)C2)no1` (stereo unspecified) was -19.1%; that for `COc1ccc(C(C(=O)NC2CCCCC2)N(C(=O)c2snc(C(N)=O)c2N)c2ccc(OC)cc2OC)cc1` (stereo unspecified) was -7.1%; that for `O=C(/C=C\Nc1ccc2c(c1)OCO2)c1cccs1` was -64.5%. For the compound `COc1ccc(S(=O)(=O)NCc2ccncc2)cc1OC`, the inhibition was 24.7%.

On to `CC(C)Cn1c(=O)c(C(=O)Nc2cnccn2)c(O)c2ccccc21`, for which the inhibition was 0.1%. On to `Cc1cccc(NS(=O)(=O)c2ccc(NC(=O)N3CCCCC3)cc2)c1`, for which the inhibition was 22.5%. Under `Cc1ccc(C(=O)COC(=O)CN2C(=O)C3C4CC(C(Br)C4Br)C3C2=O)cc1` (stereo unspecified) stands -29.5%. Under `O=C(/C=C/c1ccccc1)NC(=S)Nc1ccc(N2CCOCC2)cc1` stands -25.8%; under `Cc1cc(C)c(S(=O)(=O)c2ccccc2)c(OC(=O)c2c(F)cccc2F)n1`, -38.9%; under `O=c1c2ccccc2cnn1-c1nc2ccccc2[nH]1`, 99.7% (active). Under `CCC(C)(C)c1ccc(OCCCC[n+]2ccccc2)c(C(C)(C)CC)c1` stands 11.8%; under `CCN(CC)CCCNc1ncnc2ccccc12`, -25.6%; under `Cc1ccccc1NC(=O)CSc1ccc(-c2cccnc2)nn1`, -33.1%.

Consider `COc1ccc(OCC(=O)N/N=c2\oc3c(OC)cccc3cc2C(N)=O)cc1`, for which the inhibition is -30.3%. Under `COc1cccc2c1OCC(C(=O)O)C2` (stereo unspecified) stands -26.7%; under `C/C(=N\NC(=O)c1cccc(Br)c1)c1cccc(NC(=O)c2ccc(C)o2)c1`, -55.5%.

For the compound `COc1ccc(C(CC(=O)O)NC(=O)C2CCCCC2)cc1` (stereo unspecified), the inhibition was 19.1%.

Regarding `CCOC(=O)C1(Nc2nccs2)Sc2ccccc2NC1=O` (stereo unspecified), the inhibition was 24.1%. The value for `Cc1ccc(CN2C3CCCC2CC(NC(=O)c2ccc(C)cc2)C3)cc1` (stereo unspecified) was -21.4%; that for `COc1cccc(CNC(=O)Cn2cccc2)c1` was 18.5%. The value for `NC(=O)c1ccc(NC(=O)CCNC(=O)c2ccco2)cc1` was 0%; that for `COC(=O)c1nn(-c2ccc3c(c2)CCN3C(C)=O)cc1O` was 78.5% (active).

As to `COc1cccc(NS(=O)(=O)c2cc3c(cc2C)N(C)CCO3)c1`, the inhibition is -2.7%. Consider `COc1ccc(NC(=O)Cn2ncc(Cl)c(Cl)c2=O)cc1S(=O)(=O)N1CCOCC1`, for which the inhibition is 43.5%.

In the case of `CCC(=O)Nc1ccc(Cl)c(NC(=O)c2cccc(OC)c2)c1`, the inhibition is -28.2%.

In the case of `O=C(CCC(=O)OCC(=O)c1ccc(-c2ccccc2)cc1)Nc1cccc(Cl)c1`, the inhibition is 7.8%.

On to `CCCn1c(N)c(Sc2ccccc2)c(=O)n(CCC)c1=O`, for which the inhibition was 17.2%. Under `C=CCC1(CC=C)CCCN1C(=O)c1cc(COc2ccc(F)c(F)c2)on1` stands -18.8%; under `CC(=O)c1cccc(CN2CCN(C3CCCCC3)C(CCO)C2)c1` (stereo unspecified), -6.2%; under `CC(=O)N1CCOc2ccc(S(=O)(=O)NC(C)c3ccccc3)cc21` (stereo unspecified), 1.8%. Take `COc1ccc(C2NCCn3cccc32)cc1` (stereo unspecified): the inhibition is 112% (active). On to `O=C(C/C=N/OCc1ccc(Cl)cc1Cl)c1ccc(Cl)cc1`, for which the inhibition is 19.3%. As for `O=C(NCCc1ccccc1)c1cccc2c1C(=O)N(C1CCCCC1)C2`, the inhibition was -19.5%.

As to `O=C(N/N=C/C=C\c1ccccc1[N+](=O)[O-])c1ccncc1`, the inhibition is -7.4%. With `COc1cc(O)c2c(c1)OC(C)(C)CC2=O`, the inhibition is 5.2%. The value for `O=C(Nc1ccccc1)C1COc2ccccc2O1` (stereo unspecified) was -21.9%; that for `N#CCOC(=O)[C@H](Cc1ccccc1)N1C(=O)c2ccccc2C1=O` was -3.8%. The value for `O=C(c1ccccc1)N1CCC(c2nc(-c3ccc(S(=O)(=O)N4CCOCC4)cc3)no2)CC1` was 18.2%; that for `O=C(O)C(Cc1ccccc1)N1C(=O)/C(=C/c2ccccc2)SC1=S` (stereo unspecified) was 40.1%; that for `OC(CC#CCN1CCCCC1)(c1ccccc1)c1ccccc1` was -4.1%. The value for `C=CCn1c(SCCOc2ccc(OC)cc2)nnc1C(C)NC(=O)Cc1ccc(OC)cc1` (stereo unspecified) was 74.9% (active); that for `Cc1cnc(NC(=O)c2nn(C)cc2[N+](=O)[O-])s1` was 24.8%. As for `COc1ccc2c(c1)[nH]c1c(N3CCN(Cc4ccc5c(c4)OCO5)CC3)ncnc12`, the inhibition was 86% (active).

Turning to `Nc1nc(Nc2ccc(Cl)cc2)nc(NCCO)c1[N+](=O)[O-]`, the inhibition was 3%. In the case of `CC(C)(C)C1CCC(=O)N(CCSc2ccccc2)CC1` (stereo unspecified), the inhibition was -65%. On to `Cc1ccc(C2(CC(=O)O)CCOC(C)(C)C2)cc1` (stereo unspecified), for which the inhibition is 5.4%.

As to `Cc1oc(-c2ccccc2Cl)nc1CSc1nc2c(c(=O)[nH]1)CCC2`, the inhibition is 34%.

As to `CCCCNC(=O)C1CCN(C(=O)C2CCN(S(=O)(=O)c3ccc(C)cc3)CC2)CC1`, the inhibition was -21.1%. Under `Cc1ccccc1N(C(=O)Cc1ccsc1)C(C(=O)NC1CCCCC1)c1ccc(F)cc1` (stereo unspecified) stands -25.2%; under `Cc1ccc(N(CCC#N)C(=O)CCl)cc1C`, 97.7% (active). With `CCCCS(=O)(=O)C1CCS(=O)(=O)C1` (stereo unspecified), the inhibition is -31.7%. The value for `Cc1nc(-c2cccc(NC(=O)c3ccco3)c2)cs1` was -30.5%; that for `O=C(CCl)N1CCN2C(=O)c3ccccc3C12c1ccc(Cl)cc1` (stereo unspecified) was 87.1% (active). The value for `O=S(=O)(Nc1ccc2cn[nH]c2c1)c1ccc(Cl)cc1` was -12.5%; that for `O=C(COC(=O)COc1ccccc1Cl)Nc1ccccc1OC(F)F` was -10.4%. Under `O=C(O)c1cccc(Nc2nc3ccccc3nc2NS(=O)(=O)c2cccs2)c1` stands -74.2%. With `CC(Sc1nc(N)c(NC(=O)c2ccc(Br)o2)c(=O)[nH]1)C(=O)O` (stereo unspecified), the inhibition is -18.7%.
